Screening data as filed in PubChem.
Compounds with a hit are over-represented: about 1.4% of the library has one in this group of screens.
PglD DTNB = C. jejuni PglD acetyltransferase inhibitors, primary screen, biochemical, DTNB colorimetric, single point. UDP-N-acetylbacillosamine N-acetyltransferase PglD (Campylobacter jejuni). purified PglD enzyme, DTNB colorimetric CoA detection. inhibition, % at 12.5 µM. 360,000 compounds, 0.098% hits; in the data active = inhibition above about 16%, passing the limit was not always enough
CFTR F508del cor = F508del CFTR correction, initial screen, CFBE line, single point. CFBE cells, YFP halide quenching; stimulated with forskolin plus potentiator P3; % fluorescence drop versus neutral controls. activity (quench increase), % at 7.58 µM. 350,000 compounds, 0.36% hits. AID 720511, 2013;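 active = mean added fluorescence quench of at least 8% versus neutral control, with both replicates also reaching 8%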;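 note: cells transiently co-express mutant CFTR-F508del with the halide-sensitive YFP; corrector assay measuring rescue of mutant channel to the surface after 24 h compound exposure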
Statin myotox sup = suppressors of statin myotoxicity in C2C12 myotubes, primary screen, cell-based, single point, plate reader; C2C12 myotubes + simvastatin, ATP luminescence, 48 h; scaled: DMSO 0, geranylgeraniol control 100; rescue of ATP level, % at 7.49 µM; 330,000 compounds, 0.78% hits; AID 602340, 2012;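 active = mean ATP rescue above about 67%, or every replicate alone reaching that limit, limit read from the data, passing the limit was not always enough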;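 note: myotubes were challenged with 10 µM simvastatin during compound exposure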
ARNT-TACC3 inh = disruptors of ARNT/TACC3 protein interaction, primary screen, biochemical, AlphaScreen, single concentration; Transforming acidic coiled-coil-containing protein 3 (Homo sapiens), Q9Y6A5; AlphaScreen His-ARNT PAS-B/GST-TACC3 binding, luminescence; TACC3 fragment carries E629A point mutation; inhibition, % at 9.99 µM; 390,000 compounds, 0.66% hits;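 active = mean inhibition of replicates at least 50% and at least half of replicates each reaching 50%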;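 note: 0% = complete ARNT plus TACC3 wells and 100% = ARNT alone without TACC3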
* hit, by the source's call; x = no result given.

SMILES	PglD DTNB	CFTR F508del cor	Statin myotox sup	ARNT-TACC3 inh
COC(=O)NC(=S)Nc1ccc(Oc2ccc(Cl)cc2Cl)c(Cl)c1	-3	x	126*	14
COc1ccc(S(=O)(=O)Nc2cccc3c2O[C@@H](CN(C)C(=O)Nc2ccc(C(F)(F)F)cc2)[C@@H](C)CN([C@H](C)CO)C3=O)cc1	-1	-2	x	-6
CCC(=O)c1ccc(OCC(=O)O)cc1	x	x	107*	1
CCC(C)Sc1ccc([C@@H]2[C@@H]3C(=O)N(CC)C(=O)[C@@H]3[C@]3(C(=O)OC)CCCCN23)cc1OC (some centres not stated)	1	-4	138*	5
CCOC(=O)C1C(c2cc(OC)c(O)c(OC)c2)NC(=S)NC1(O)C(F)(F)F (configuration not stated)	6	x	-6	0
CCCCc1cc(=O)oc2c3c(cc(OCC(=O)N4CCC[C@H]4C(=O)O)c12)OC(C)(C)CC3	9	2	12	x
CC(=O)OC[C@H]1O[C@@H](Sc2cccc3cccnc23)[C@H](OC(C)=O)[C@@H](OC(C)=O)[C@H]1OC(C)=O	4	0	x	64*
C[C@@H]1CN([C@H](C)CO)C(=O)Cc2cc(NC(=O)Cc3cn(C)c4ccccc34)ccc2O[C@@H]1CN(C)Cc1ccc(Cl)c(Cl)c1	6	0	69*	x
C[C@@H]1CN([C@@H](C)CO)C(=O)Cc2cc(NS(=O)(=O)c3cn(C)cn3)ccc2O[C@H]1CN(C)C(=O)NC1CCCCC1	-1	1	6	-1
CO[C@H]1CN(C)C(=O)c2ccc(NC(=O)C3CC3)cc2OC[C@H](C)N(C(=O)Cc2ccccn2)C[C@@H]1C	-2	-1	-12	-6
Cc1cc(C)n2c(Nc3c(C)cccc3C)c(-c3ccccn3)nc2n1	x	-3	x	x
CC(C)NC(=O)N(C)C[C@@H]1Oc2cc(C#Cc3cccc(F)c3)ccc2S(=O)(=O)N([C@H](C)CO)C[C@H]1C	3	1	-29	1
O=C(C1CC1)N1CCCCN2[C@H](CO)[C@H](c3ccc(C#CC4(O)CCCC4)cc3)[C@@H]2C1	3	-1	x	-2
CC(=O)CSc1nc(C(F)(F)F)cc(=O)n1-c1ccccc1	2	x	151*	-3
Cc1ccc(S(=O)(=O)N(C)C[C@@H]2OCCCC[C@H](C)Oc3ccc(NC(=O)Nc4ccc(F)cc4)cc3C(=O)N([C@H](C)CO)C[C@@H]2C)cc1	-7	-3	x	4
O=C1C[C@@H]2c3c(cccc3CN1Cc1ccc(Cl)cc1)C[C@@H](O)[C@H]2O	2	1	119*	-1
Cc1cc(N/N=C/c2ccc(O)cc2)c2cccc(C)c2n1	-8	-13	1	1
O=C(O)C[C@@H]1CC[C@H](NC(=O)c2ccccc2F)[C@@H](CO)O1	1	0	-1	-5
O=S(=O)(c1ccc(Br)cc1)N1CCCc2ccccc21	-3	11*	-3	-8
CC1(C)Cc2c(sc3ncnc(NN)c23)CO1	-19	1	-5	47*
O=C(CNc1cccc(F)c1)N1CCc2ccccc2C1	0	0	118*	6
COc1ccc(S(=O)(=O)N2CCN(Cc3cccc(Cl)c3)CC2)cc1	3	x	105*	-22
COCC(=O)Nc1ccc2c(c1)C(=O)N(C)C[C@H](OC)[C@H](C)CN(CCC(F)(F)F)[C@H](C)CO2	-1	-3	1	-17
O=C(Nc1ccccc1)N1C[C@H]2[C@@H](c3ccccc31)[C@H](CO)N2C(=O)c1ccccn1	2	11*	16	0
Cc1ccc(CN2C3=NCCCN3c3ccccc32)cc1	3	x	x	0
SMILES	PglD DTNB	CFTR F508del cor	Statin myotox sup	ARNT-TACC3 inh
COc1cccc(C(=O)Nc2ccc3c(c2)C(=O)N(C)[C@H]2CC[C@@H](CC(=O)NCc4ccccc4F)O[C@@H]2CO3)c1	x	-2	14	x
CCc1c(C)nc2ncnn2c1NCCc1ccc(OC)cc1	4	11*	-61	4
CCOC(=O)CNc1c(-c2ccc(O)cc2)nc2ccccn12	-1	x	-8	2
Cc1ccccc1-c1ccc2c(c1)O[C@H](CN(C)Cc1ccc(C(=O)O)cc1)[C@H](C)CN([C@H](C)CO)S2(=O)=O	0	-3	-3	-2
CC(C)NC(=O)CS(=O)(=O)c1ccccc1	-2	0	112*	x
COc1ccc(NC(=O)N(C)C[C@H]2Oc3ccc(NS(=O)(=O)c4ccc(OC)cc4)cc3C(=O)N([C@@H](C)CO)C[C@H]2C)cc1	-1	0	73*	9
O=C(CN1C2=NCCCN2c2ccccc21)c1ccc(Br)s1	1	x	115*	-1
COCC(=O)N/N=C\c1ccccc1OC/C=C/c1ccccc1	-5	-5	-8	6
C[C@H](CO)N1C[C@H](C)[C@@H](CN(C)Cc2ccc(C(F)(F)F)cc2)Oc2ccc(NC(=O)CCCCCC(=O)Nc3ccccc3N)cc2CC1=O	-3	0	106*	5
C=CC[C@H]1C=C[C@@H](C(C(=O)OC)C(=O)OC)CN1C(C)=O	-1	4	-6	57*
CCCNC(=O)N1CC2(CCN(C(=O)c3cnccn3)CC2)c2c([nH]c3cc(OC)ccc23)[C@@H]1CO	x	-5	x	x
C[C@@H]1CN([C@@H](C)CO)C(=O)c2cc(NC(=O)Nc3ccc(F)cc3)ccc2O[C@@H](C)CCCCO[C@@H]1CN(C)C(=O)Nc1ccc2c(c1)OCO2	x	-2	x	x
COc1ccc(S(=O)(=O)Nc2ccc3c(c2)C(=O)N([C@@H](C)CO)C[C@H](C)[C@H](CN(C)C(=O)Nc2c(C)noc2C)O3)cc1	1	1	x	1
Cc1cc(C)n(C(=O)c2ccc(S(=O)(=O)NCC3CCCO3)cc2)n1 (configuration not stated)	1	x	112*	-3
CCOc1ccc(S(=O)(=O)NN)cc1	1	x	96*	-13
O=C(C[C@H]1CC[C@H]2[C@@H](COC[C@H](O)CN2CCc2ccccc2)O1)NCc1ccccc1	1	1	-6	-8
O=C(O)c1c[nH]n2c(=S)ncnc12	0	-3	-10	x
CC(=O)c1cccc(Nc2c3c(nc4ccccc24)CCC3)c1	6	15*	-49	-5
Oc1ccc(NC(=S)N=Nc2c(O)[nH]c3ccccc23)cc1	-4	-2	4	67*
COc1ccc(NC(=O)Cn2cc(C#N)c3ccccc32)cc1	x	-2	x	-3
CCCNC(=O)N1CC2(CN(S(=O)(=O)c3ccccc3)C2)c2c(n(C)c3cc(OC)ccc23)[C@H]1CO	x	5	x	x
CC(=O)OCC(=O)Nc1ccc([N+](=O)[O-])cc1Cl	x	2	x	1
CC(C)CC#Cc1ccc2c(c1)O[C@H](CN(C)C(=O)c1cnccn1)[C@@H](C)CN([C@H](C)CO)S2(=O)=O	0	-1	4	-2
